Cycloheximide cs: Cycloheximide Counterscreen for Small Molecule Inhibitors of Shiga Toxin | cell reporter, cycloheximide protein synthesis inhibition counterscreen | max response, % | 12% of 300,000 active | AID 2314, 2010; in the data active means max response mostly above about 13%, no sharp cut-off; inactive means mostly below about 14%; further: read at 38.3 µM for the half of the compounds with a filed dose; 0% is about no effect
AMA1 RON2 block: qHTS for Inhibitors of AMA1-RON; Towards Development of Antimalarial Drug Lead: Primary Screen; Potency, µM (top dose mostly 58.2 µM), for inactives: top-dose activity change, negative = inhibition, usual class: inhibitors; 0.2% of 360,000 active; AlphaScreen AMA1-biotinylated RON2 peptide binding;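 further: potency means the concentration at half of the fitted maximal effect; 0% = vehicle wells and -100% = peptide control; nearly all actives have a fitted effect of over 45% in size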
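AMA1 (3D7) with his tag at 25 nM final met compounds first, then biotinylated RON2 peptide at 25 nM; detection used donor plus acceptor beads, 10 µg/mL apiece, read by AlphaScreen after 30 min at room temperature.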
SARS PLpro yeast: qHTS of Yeast-based Assay for SARS-CoV PLP. S. cerevisiae expressing SARS-CoV PLpro, growth rescue. Potency, µM (titrated, usually from 32.9 µM), without a hit: top-dose activity, positive = growth rescue, most hits filed as activators. 0.19% of 330,000 active; calls by dose curve; further: potency means the concentration at half of the fitted maximal effect; 0% is about no effect; nearly all actives have a fitted effect of over 55% in size
AmpC detergent: qHTS Inhibitors of AmpC Beta-Lactamase (assay with detergent); AID 485294, 2010; AmpC hydrolysis of nitrocefin, absorbance 480 nm, 0.01% Triton; P00811; 0.041% of 370,000 active; Potency, µM (titrated, usually from 114 µM), inactives show top-dose activity change, negative = inhibition, most hits filed as inhibitors;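 further: potency means the concentration at half of the fitted maximal effect; 0% = no-compound wells and -100% = no-enzyme wells; nearly all actives have a fitted effect of over 25% in size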
Target sequence (P00811 whole entry, looked up): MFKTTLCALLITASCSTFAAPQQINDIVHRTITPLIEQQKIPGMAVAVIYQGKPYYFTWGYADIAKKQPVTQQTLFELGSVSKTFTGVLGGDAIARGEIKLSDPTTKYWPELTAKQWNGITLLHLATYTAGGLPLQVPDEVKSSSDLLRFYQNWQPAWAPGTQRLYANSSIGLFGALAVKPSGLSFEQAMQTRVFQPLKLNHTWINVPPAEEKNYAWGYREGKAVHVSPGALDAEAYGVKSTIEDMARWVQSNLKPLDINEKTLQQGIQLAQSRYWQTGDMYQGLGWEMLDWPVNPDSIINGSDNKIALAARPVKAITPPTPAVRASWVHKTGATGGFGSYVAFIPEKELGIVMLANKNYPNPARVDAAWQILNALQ
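AmpC (5.3 nM in the dispensed reagent) in 20 mM phosphate pH 7.0 with 0.01% (detergent screen) or 0.0001% Triton X-100 was preincubated with compounds for 15 min at room temperature. Nitrocefin was then added from an 800 uM solution, and hydrolysis was followed at 480 nm.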
Shiga inhibitor: A qHTS for Small Molecule Inhibitors of Shiga Toxin; Vero cells, Shiga toxin protein synthesis inhibition reporter; inhibition, % at 38.7 µM; 9.2% of 290,000 active; in the data active means inhibition mostly above about 28%, no sharp cut-off; inactive means mostly below about 43%; further: 0% is about no effect
AmpC no deterg: qHTS Inhibitors of AmpC Beta-Lactamase (assay without detergent); Potency, µM (titrated, usually from 57.1 µM), for the others: at the top dose activity change, negative = inhibition, most hits filed as inhibitors; 0.52% of 330,000 active; AID 485341, 2010; AmpC nitrocefin hydrolysis, absorbance 480 nm, 0.0001% Triton; P00811;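 further: potency means the concentration at half of the fitted maximal effect; plate controls were no compound for no effect and no enzyme for full effect; nearly all actives have a fitted effect of over 20% in size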
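20 mM phosphate pH 7.0 + 0.01% (detergent screen) or 0.0001% Triton X-100; 5.3 nM AmpC reagent; cpd preinc 15 min RT; nitrocefin (800 uM stock) to start; A480 q20 s × 4 min; Activity was normalised to no-enzyme and no-compound control wells.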
An asterisk follows results filed as active; ? = inconclusive; / = no result shown; [ ] = dose if it differs, or a comment. The sample as a whole holds a higher share of hits than the screen did. Unless noted, the call rests on the fitted dose curve; in most records, active means well fitted curve in the direction sought with a large enough effect; inconclusive means small, poorly fitted or top-dose-only effect, or another doubt; inactive means no such curve, though single readings can be large; an effect the other way counts as inactive or inconclusive.

SMILES | Cycloheximide cs | AMA1 RON2 block | SARS PLpro yeast | AmpC detergent | Shiga inhibitor | AmpC no deterg
CCC(=O)c1cn(Cc2ccccc2C#N)c2ccccc12 | -1 | 22% | -10% | -11% | -6 | -6%
CCc1ccc(CNC(=O)c2sc3ncnc(N(C)C4CCCCC4)c3c2C)cc1 | / | / | / | 12% | / | /
Cc1cc(-c2ccccc2)nc(N/N=C/c2ccccc2F)n1 | 51* | 57% | -11% | 0% | 52* | -24%
COc1ccc(/C=C(\C#N)C(=O)N2CCOCC2)cc1Br | -2 | -3% | -6% | -13% | -14 | -21%
COc1ccc(/C(C#N)=C/c2c(-c3ccc(Cl)cc3)nc3c(C)cccn23)cc1 | -2 | 10% | -27% | -2% | -18 | -9%
O=C(CSc1ccccn1)Nc1ccc2ccccc2c1 | 53* | / | -4% | 10% | 77* | -30%
O=C1NC2(CCC3(CC2)OCCO3)NN1c1ccc(Cl)cc1 | 13 | -3% | -10% | 3% | 45 | -1%
CCN(CC)c1nc2n(c(=S)n1)CCS2 | -4 | 7% | -5% | 2% | -8 | -11%
Cc1cc(NCCCn2ccnc2)n2nc(C)c(-c3ccccc3)c2n1 | 44* | 11% | 4% | -7% | 33 | 48%
CCCCNc1oc(-c2ccc(OC)cc2)nc1S(=O)(=O)c1ccccc1 | 11 | -14% | 2% | 0% | 7 | -5%
O=C(Cc1ccccc1[N+](=O)[O-])N1CCc2ccccc2C1 | 15* | -5% | -2% | 3% | 51 | -16%
Cc1ccc(C(=O)OC(C)CN2CCN(C)CC2)cc1 (stereo not given) | 17* | -12% | 0% | -7% | 48* | -3%
COc1cccc(C=Cc2nccc3ccccc23)c1OC | / | 38% | / | / | / | /
N=c1sccn1CC(=O)Nc1ccccc1Oc1ccccc1 | -3 | -7% | -2% | 5% | 6 | -19%
CC(NC(=O)c1noc2c1CCCCC2)c1ccccc1 (stereo not given) | 33* | -10% | -2% | -15% | 45* | -17%
Cn1c(SCc2ccc(Cl)cc2Cl)nc(C(F)(F)F)cc1=O | -3 | 11% | 3% | -6% | 34 | -3%
COc1ccc(S(=O)(=O)N(C)CC(=O)NCc2cccnc2)cc1 | 10 | ? | 4% | ? | 75* | -23%
Cc1nnc(NC(=O)c2ccc(F)c(S(=O)(=O)N3CCOCC3)c2)s1 | / | 3% | 0% | / | / | 3%
N/C(CN1CCCC1=O)=N\OC(=O)c1ccc(Cl)cc1 | 15* | -1% | 2% | -6% | -4 | -1%
O=C1C2C3C=CC(O3)C2C(=O)N1N=C1CCCCC1 (stereo not given) | / | 53% | / | / | / | /
Cc1ccc(NC(=O)CCc2c(C)nn(-c3ccc(N4CCCCC4)nn3)c2C)cc1C | 43* | 0% | 4% | -4% | 70* | 109%
O=C(Nc1ccccc1)c1ccncc1 | -3 | 3% | / | -1% | -1 | /
COc1ccc(-n2nc(C(=O)NCC(=O)N3CCN(c4ccccn4)CC3)c3ccccc3c2=O)cc1Cl | 27* | 8% | -6% | 1% | 40 | -34%
C[C@@H]1CN([C@H](C)CO)C(=O)CCCn2cc(nn2)CO[C@H]1CN(C)S(=O)(=O)c1ccccc1C#N | / | 20% | / | / | / | /
O=C(c1ccc2c(c1)OCCO2)C1CCN(C(=O)Nc2ccc(F)cc2)CC1 | 15 | -4% | -5% | 3% | 19 | -21%
SMILES | Cycloheximide cs | AMA1 RON2 block | SARS PLpro yeast | AmpC detergent | Shiga inhibitor | AmpC no deterg
NS(=O)(=O)c1ccc(N/C=C\C(=O)c2ccc3ccccc3c2)cc1 | 31* | 12% | -9% | ? | 18 | -57%
c1ccc(CSCc2cn3ccccc3n2)cc1 | 47* | 0% | 0% | ? | 112* | -9%[11.4 µM]
CCN1CCN(CCCNc2ncnc3nc[nH]c23)CC1 | -2 | 7% | ? | ? | 1 | ?
Cc1ccc(F)cc1NC(=O)CCc1c(C)nn(-c2ccc(N3CCCCC3)nn2)c1C | 31* | -10% | -1% | 0% | 24 | 50%
O=C(CCCOc1ccc(Cl)cc1Cl)N1CCC2(CC1)OCCO2 | 17* | -5% | -2% | -6% | 34 | 140%
Cc1cc(C)nc(Nc2ncc(O)n2-c2ccc(Br)cc2)n1 | -3 | -1% | 0% | 0% | -13 | 2%
C/C(=N\Nc1cc(-c2ccccc2)nc(-c2ccccc2)n1)c1ccc(O)c(C)c1 | 20* | -19% | -31% | 6% | 73* | -8%
O=C(NCCc1ccc(Cl)cc1)c1ccc(CSCc2ccccc2Cl)o1 | / | / | / | 7% | / | /
CC(=O)c1csc(-c2ccccc2)n1 | 16* | -2% | -1% | 1% | 41* | -11%
CC(=O)c1ccc(OCc2cc(C(=O)NCCN3CCCC(O)C3)no2)cc1 (stereo not given) | 1 | 6% | -2% | -5% | -5 | -27%
Cc1csc(NC(=O)CSC2=NCCS2)n1 | 37* | 35% | 5% | 4% | 19 | -5%
CCOC(=O)N1CCN(C(=O)CSc2nnc(COc3ccccc3)o2)CC1 | -4 | 16% | 12% | -14% | 13 | -5%
CC(=O)Oc1ccc(-c2nc(-c3cccnc3)no2)cc1 | 39* | -2% | -7% | ? | 41* | -13%
Cc1ccccc1-c1noc(-c2ccc(O)cc2)n1 | 52* | 7% | -27% | -12% | 65* | -21%
O=C(N/N=C/c1cc(Br)c(Br)o1)c1ccc2c(c1)OCCO2 | 28* | 3% | 1% | 0% | 60* | -51%
Oc1cccc(/C=N/N2CCN(c3ccccn3)CC2)c1 | 40* | -5% | 0% | -9% | 128* | -16%
Cn1c(CCN2CCOCC2)nc2cc(NC(=O)COc3ccccc3)ccc21 | 0 | -3% | 0% | -12% | 18 | -1%
CCC(=O)Nc1ccc(NC(=S)NC(=O)c2oc3ccccc3c2C)cc1 | -3 | -12%[11.6 µM] | 9% | -5% | -7 | -22%
O=Cc1ccc(Sc2nnc(-c3ccccc3)o2)c([N+](=O)[O-])c1 | -3 | ? | -12% | ? | -18 | -35%
Cc1ccc(C(=O)N(C)Cc2nc3ccccc3c(=O)[nH]2)cc1NC(=O)c1ccco1 | / | 35% | -1% | / | / | -13%
COc1ccc(C2CC(c3ccccc3OC(C)=O)=NN2C(C)=O)cc1 (stereo not given) | 30* | 17% | -3% | -4% | 49* | -4%
CC(/C=C/c1ccccc1)=N/NC(=O)c1cccc(Br)c1 | 20* | 98% | -3% | 3% | 111 | -25%
Cc1ccc(C(=O)Nc2nc(-c3cccnc3)cs2)o1 | 22 | 8% | -1% | -8% | 26 | -36%
COC(=O)c1sc2nc(N)c(C#N)cc2c1N | 30* | 40% | 17% | -2% | 73* | -3%

Source: PubChem BioAssay (National Center for Advancing Translational Sciences (NCATS))
